Assay results from PubChem BioAssay (Tox21).
Records with an inconclusive call do not appear. A number with no mark means an inactive call. Active and inactive are the calls of the source. Calls come from the whole dose curve; as a rule, active = well fitted curve in the direction sought with a large enough effect in the repeat runs; inconclusive = weak or mixed curves; inactive = no such curve, though single readings can be large; an effect the other way counts as inactive or inconclusive.

Biological target: Cytochrome P450 1A2 (Homo sapiens) (UniProt P05177)
Test: Cytochrome P450 Family 1 Subfamily A Member 2 (CYP1A2) small molecule antagonists: luciferase reporter qHTS assay (AID 1671199)
Conditions: P450-Glo CYP1A2 enzyme, luciferin luminescence, 1 h; series mostly up to 53 µM; activity change, negative = inhibition: at the top concentration
Procedure, shortened: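 Inhibition of CYP1A2 conversion of proluciferin to luciferin, detected by luminescence. Reaction run 1 h at room temperature with NADPH regeneration after brief compound preincubation.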
% is set by controls: 0 for no effect and ±100 for the full control effect; potency is the fitted concentration of half-maximal effect.
Note: nearly all actives have a fitted effect of over 50% in size.

Cytochrome P450 1A2 (Homo sapiens), sequence (P05177 whole entry, looked up): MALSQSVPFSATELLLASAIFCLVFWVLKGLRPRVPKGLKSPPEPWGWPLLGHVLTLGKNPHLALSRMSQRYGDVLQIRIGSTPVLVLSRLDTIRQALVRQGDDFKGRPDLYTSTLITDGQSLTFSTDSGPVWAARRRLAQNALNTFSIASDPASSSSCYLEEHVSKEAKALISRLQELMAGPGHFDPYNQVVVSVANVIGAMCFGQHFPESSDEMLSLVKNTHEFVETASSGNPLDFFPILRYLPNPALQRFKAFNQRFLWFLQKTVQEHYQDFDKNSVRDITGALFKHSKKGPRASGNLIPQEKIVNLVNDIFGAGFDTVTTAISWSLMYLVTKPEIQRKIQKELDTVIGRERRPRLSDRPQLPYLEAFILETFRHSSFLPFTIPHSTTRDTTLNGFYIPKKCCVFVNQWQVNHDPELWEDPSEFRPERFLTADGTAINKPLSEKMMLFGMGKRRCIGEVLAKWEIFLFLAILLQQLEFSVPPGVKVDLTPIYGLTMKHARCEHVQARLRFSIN

| Structure (SMILES) | Potency | activity change, negative = inhibition |
| --- | --- | --- |
| O=C1Cc2cc(Cl)ccc2N1 | 11 µM (active) |  |
| C/C=C(/C(=C/C)c1ccc(O)cc1)c1ccc(O)cc1 |  | 5.26% |
| NCCNCCO |  | -28.5% [at 115 µM] |
| N#CCCN(CCO)CCO |  | -1.18% [at 115 µM] |
| CCCCCCCC/C=C\CCCCCCCCCCCC(=O)O |  | -25.1% [at 115 µM] |
| CCn1cc(C(=O)O)c(=O)c2cc(F)c(N3CCNCC3)cc21 |  | 8.19% |
| CCCCN1CCCC1C(=O)Nc1c(C)cc(C)cc1C (stereo not drawn) |  | -21.2% |
| Oc1cc2c(cc1O)[C@H]1c3ccc(O)c(O)c3OC[C@@]1(O)C2 | 36 µM (active) |  |
| CC[C@]1(O)C[C@H]2CN(CCc3c([nH]c4ccccc34)[C@@](C(=O)OC)(c3cc4c(cc3OC)N(C=O)[C@H]3[C@@](O)(C(=O)OC)[C@H](OC(C)=O)[C@]5(CC)C=CCN6CC[C@]43[C@@H]65)C2)C1 |  | -18.6% |
| CC(=O)OCC[N+](C)(C)C | 24.5 µM (active) |  |
| Cc1ccccc1S | 50.7 µM (active) |  |
| CCC(C)COC(C)=O (stereo not drawn) |  | -5.01% [at 115 µM] |
| O=C(O)C[C@H](NC(=O)OCc1ccccc1)C(=O)O |  | -19.2% [at 115 µM] |
| O=C(O)CCC(=O)C(=O)O |  | -7.32% [at 115 µM] |
| CN1C(C(=O)Nc2ccccn2)=C(O)c2sccc2S1(=O)=O |  | 11.1% |
| CN(C(=O)CN(CCO)CC(=O)N(C)C(C)(C)Cc1ccccc1)C(C)(C)Cc1ccccc1 |  | 4.68% |
| CCN(CC)CCNC(=O)COc1ccc(OC)cc1 |  | -8.25% |
| C[C@@H]1CC(=O)NN=C1c1ccc(NN=C(C#N)C#N)cc1 | inactive |  |

| Structure (SMILES) | Potency | activity change, negative = inhibition |
| --- | --- | --- |
| Cc1ccc(CO)cc1 | 32.1 µM (active) |  |
| CCOC(C)=O |  | -2.67% [at 115 µM] |
| C[C@@H](O)[C@H]1C(=O)N2C(C(=O)O)=C([C@H]3CCCO3)S[C@H]12 |  | -20.4% |
| O=c1[nH]ncc2ccccc12 |  | -14.9% [at 115 µM] |
| C=C(C)C(=O)OCCCCCCCCCCCCC |  | 1.17% [at 115 µM] |
| FC(F)(F)c1ccccc1Cl |  | -26.9% [at 115 µM] |
| CC1=C(Br)C(=O)C(Br)=C/C1=C(/c1ccccc1S(=O)(=O)O)c1cc(Br)c(O)c(Br)c1C | 19.2 µM (active) |  |
| CC(C)Nc1cccnc1N1CCN(C(=O)c2cc3cc(NS(C)(=O)=O)ccc3[nH]2)CC1 |  | -21.1% |
| CC=C(Cl)Cl |  | -11.3% [at 115 µM] |
| CC(=O)Nc1ccc(C)cc1C |  | -29.8% [at 115 µM] |
| O=C=Nc1cccc(C(F)(F)F)c1 |  | -32.8% [at 115 µM] |
| CC(=O)OCC(=O)NCCCOc1cccc(CN2CCCCC2)c1 |  | -6.14% |
| c1cc(N(CC2CO2)CC2CO2)ccc1Cc1ccc(N(CC2CO2)CC2CO2)cc1 (stereo not drawn) |  | -19.9% [at 115 µM] |
| O=C(O)c1cccc(-c2noc(-c3ccccc3F)n2)c1 | 4.56 µM (active) |  |
| O=C1NCCN1CCO |  | -1.58% [at 115 µM] |
| CCCCCCCCC(CCCCCC)C(=O)O (stereo not drawn) |  | -9.8% [at 115 µM] |
| Cc1ccc(Cl)c(Nc2ccccc2C(=O)O)c1Cl |  | 9.83% |

Biological target: Voltage-gated inwardly rectifying potassium channel KCNH2 (Homo sapiens) (UniProt Q12809)
Test: Human Ether-a-go-go-Related Gene (hERG) channel small molecule antagonists: fluorescence cell-based qHTS assay (AID 1671200);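 for activity change, negative = inhibition: hERG-expressing U2OS cells given a thallium stimulus after FluxOR II dye loading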
Conditions: hERG-U2OS cells, FluxOR thallium flux fluorescence; series mostly up to 76.8 µM; activity change, negative = inhibition: at the top concentration
Procedure, shortened: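 Fluorescence at 540 nm emission (480 nm excitation) was recorded kinetically for 2 min at 1-second intervals once the thallium-containing stimulus reached cells previously loaded with FluxOR II dye.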

Voltage-gated inwardly rectifying potassium channel KCNH2 (Homo sapiens), sequence (Q12809 whole entry, looked up): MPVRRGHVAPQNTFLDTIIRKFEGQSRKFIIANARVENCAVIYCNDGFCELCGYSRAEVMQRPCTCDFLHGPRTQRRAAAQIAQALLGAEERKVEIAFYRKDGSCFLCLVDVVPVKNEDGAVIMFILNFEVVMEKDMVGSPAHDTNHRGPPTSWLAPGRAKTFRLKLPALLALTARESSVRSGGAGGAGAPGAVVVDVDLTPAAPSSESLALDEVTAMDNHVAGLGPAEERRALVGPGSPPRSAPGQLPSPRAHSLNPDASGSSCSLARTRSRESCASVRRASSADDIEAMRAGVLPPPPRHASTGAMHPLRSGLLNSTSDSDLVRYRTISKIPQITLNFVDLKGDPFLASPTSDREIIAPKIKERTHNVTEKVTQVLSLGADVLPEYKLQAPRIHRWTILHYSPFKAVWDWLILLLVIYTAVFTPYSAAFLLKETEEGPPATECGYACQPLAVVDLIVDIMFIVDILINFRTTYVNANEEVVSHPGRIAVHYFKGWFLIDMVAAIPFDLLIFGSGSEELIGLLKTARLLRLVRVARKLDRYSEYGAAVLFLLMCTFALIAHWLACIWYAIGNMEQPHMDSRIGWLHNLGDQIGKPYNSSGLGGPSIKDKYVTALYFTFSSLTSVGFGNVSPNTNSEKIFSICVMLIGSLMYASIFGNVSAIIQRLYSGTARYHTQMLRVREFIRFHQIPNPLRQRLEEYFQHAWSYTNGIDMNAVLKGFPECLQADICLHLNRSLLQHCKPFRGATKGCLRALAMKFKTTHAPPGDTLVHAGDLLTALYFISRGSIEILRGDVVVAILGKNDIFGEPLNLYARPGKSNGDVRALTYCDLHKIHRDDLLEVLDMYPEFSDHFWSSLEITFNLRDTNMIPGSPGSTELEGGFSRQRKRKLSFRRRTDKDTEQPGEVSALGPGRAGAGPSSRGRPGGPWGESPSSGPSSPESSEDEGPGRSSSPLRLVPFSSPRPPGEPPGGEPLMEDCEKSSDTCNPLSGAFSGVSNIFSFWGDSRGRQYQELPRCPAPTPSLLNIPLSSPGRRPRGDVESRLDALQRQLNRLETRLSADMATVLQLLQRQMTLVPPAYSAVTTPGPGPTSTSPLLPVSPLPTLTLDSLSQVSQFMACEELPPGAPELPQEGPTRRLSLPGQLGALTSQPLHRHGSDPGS

| Structure (SMILES) | activity change, negative = inhibition | Potency |
| --- | --- | --- |
| O=C1Cc2cc(Cl)ccc2N1 | -7.24% [at 35.3 µM] |  |
| C/C=C(/C(=C/C)c1ccc(O)cc1)c1ccc(O)cc1 | 1.02% [at 35.3 µM] |  |
| NCCNCCO | 2.71% |  |
| N#CCCN(CCO)CCO | -3.61% |  |
| CCCCCCCC/C=C\CCCCCCCCCCCC(=O)O | -1.58% |  |
| CCn1cc(C(=O)O)c(=O)c2cc(F)c(N3CCNCC3)cc21 | -2.72% [at 35.3 µM] |  |
| CCCCN1CCCC1C(=O)Nc1c(C)cc(C)cc1C (stereo not drawn) | 1.19% [at 35.3 µM] |  |
| Oc1cc2c(cc1O)[C@H]1c3ccc(O)c(O)c3OC[C@@]1(O)C2 | -5.89% |  |
| CC[C@]1(O)C[C@H]2CN(CCc3c([nH]c4ccccc34)[C@@](C(=O)OC)(c3cc4c(cc3OC)N(C=O)[C@H]3[C@@](O)(C(=O)OC)[C@H](OC(C)=O)[C@]5(CC)C=CCN6CC[C@]43[C@@H]65)C2)C1 | -9.53% [at 35.3 µM] |  |
| C[C@@H]1CN(CCCn2c3ccccc3c3ccccc32)C[C@H](C)N1 |  | 6.01 µM (active) |
| CC(=O)OCC[N+](C)(C)C | -0.464% [at 35.3 µM] |  |
| Cc1ccccc1S | 0.786% [at 35.3 µM] |  |
| CCC(C)COC(C)=O (stereo not drawn) | -2.59% |  |
| O=C(O)C[C@H](NC(=O)OCc1ccccc1)C(=O)O | 1.39% |  |
| O=C(O)CCC(=O)C(=O)O | 0.649% |  |
| CN1C(C(=O)Nc2ccccn2)=C(O)c2sccc2S1(=O)=O | 1.27% [at 35.3 µM] |  |
| CN(C(=O)CN(CCO)CC(=O)N(C)C(C)(C)Cc1ccccc1)C(C)(C)Cc1ccccc1 | -20.9% [at 35.3 µM] |  |
| CCN(CC)CCNC(=O)COc1ccc(OC)cc1 | -1.28% [at 35.3 µM] |  |
| Cc1ccc(CO)cc1 | 3.41% |  |

| Structure (SMILES) | activity change, negative = inhibition | Potency |
| --- | --- | --- |
| CCOC(C)=O | -3.02% |  |
| C[C@@H](O)[C@H]1C(=O)N2C(C(=O)O)=C([C@H]3CCCO3)S[C@H]12 | 1.69% [at 35.3 µM] |  |
| O=c1[nH]ncc2ccccc12 | 1.4% |  |
| C=C(C)C(=O)OCCCCCCCCCCCCC | -4.16% |  |
| FC(F)(F)c1ccccc1Cl | 0.0755% |  |
| CC1=C(Br)C(=O)C(Br)=C/C1=C(/c1ccccc1S(=O)(=O)O)c1cc(Br)c(O)c(Br)c1C | 2.02% [at 35.3 µM] |  |
| CC(C)Nc1cccnc1N1CCN(C(=O)c2cc3cc(NS(C)(=O)=O)ccc3[nH]2)CC1 |  | 9.52 µM (active) |
| CC=C(Cl)Cl | -0.66% |  |
| CC(=O)Nc1ccc(C)cc1C | -0.842% |  |
| CC(CCC(=O)O)C(=O)O (stereo not drawn) | 0.394% |  |
| O=C=Nc1cccc(C(F)(F)F)c1 | -3.35% |  |
| CN1C(=O)OC(C)(C)C1=O | 5.26% |  |
| CC(=O)OCC(=O)NCCCOc1cccc(CN2CCCCC2)c1 | 1.31% [at 35.3 µM] |  |
| c1cc(N(CC2CO2)CC2CO2)ccc1Cc1ccc(N(CC2CO2)CC2CO2)cc1 (stereo not drawn) | -21.2% |  |
| O=C1c2ccccc2C(=O)C1(O)O | 4.66% |  |
| O=C(O)c1cccc(-c2noc(-c3ccccc3F)n2)c1 | -0.157% [at 35.3 µM] |  |
| O=C1NCCN1CCO | -0.5% |  |
| CCCCCCCCC(CCCCCC)C(=O)O (stereo not drawn) | -4.96% |  |
| Cc1ccc(Cl)c(Nc2ccccc2C(=O)O)c1Cl | 2.55% [at 35.3 µM] |  |
